The results in this text go back to the supplement of paper PMC11006884.

About 6,500 targets were measured; listed, in parts, are those with a hit and a random draw of the rest. About 2% of all pairs of compound and target were hits.

UniProt Q14790, sequence (Q14790 whole entry): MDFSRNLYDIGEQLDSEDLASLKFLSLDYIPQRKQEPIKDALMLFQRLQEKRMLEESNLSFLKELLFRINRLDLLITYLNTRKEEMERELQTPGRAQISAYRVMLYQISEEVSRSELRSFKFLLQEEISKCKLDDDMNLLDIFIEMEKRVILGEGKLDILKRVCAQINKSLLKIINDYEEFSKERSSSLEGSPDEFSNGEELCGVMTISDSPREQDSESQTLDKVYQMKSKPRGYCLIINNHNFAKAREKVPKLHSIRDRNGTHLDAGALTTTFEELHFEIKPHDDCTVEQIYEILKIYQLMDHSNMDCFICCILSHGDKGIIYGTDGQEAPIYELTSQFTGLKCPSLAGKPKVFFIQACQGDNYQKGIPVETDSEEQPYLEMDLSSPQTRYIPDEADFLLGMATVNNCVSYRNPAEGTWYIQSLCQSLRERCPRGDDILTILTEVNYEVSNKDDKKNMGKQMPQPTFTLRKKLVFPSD
UniProt Q04726, sequence (Q04726 whole entry): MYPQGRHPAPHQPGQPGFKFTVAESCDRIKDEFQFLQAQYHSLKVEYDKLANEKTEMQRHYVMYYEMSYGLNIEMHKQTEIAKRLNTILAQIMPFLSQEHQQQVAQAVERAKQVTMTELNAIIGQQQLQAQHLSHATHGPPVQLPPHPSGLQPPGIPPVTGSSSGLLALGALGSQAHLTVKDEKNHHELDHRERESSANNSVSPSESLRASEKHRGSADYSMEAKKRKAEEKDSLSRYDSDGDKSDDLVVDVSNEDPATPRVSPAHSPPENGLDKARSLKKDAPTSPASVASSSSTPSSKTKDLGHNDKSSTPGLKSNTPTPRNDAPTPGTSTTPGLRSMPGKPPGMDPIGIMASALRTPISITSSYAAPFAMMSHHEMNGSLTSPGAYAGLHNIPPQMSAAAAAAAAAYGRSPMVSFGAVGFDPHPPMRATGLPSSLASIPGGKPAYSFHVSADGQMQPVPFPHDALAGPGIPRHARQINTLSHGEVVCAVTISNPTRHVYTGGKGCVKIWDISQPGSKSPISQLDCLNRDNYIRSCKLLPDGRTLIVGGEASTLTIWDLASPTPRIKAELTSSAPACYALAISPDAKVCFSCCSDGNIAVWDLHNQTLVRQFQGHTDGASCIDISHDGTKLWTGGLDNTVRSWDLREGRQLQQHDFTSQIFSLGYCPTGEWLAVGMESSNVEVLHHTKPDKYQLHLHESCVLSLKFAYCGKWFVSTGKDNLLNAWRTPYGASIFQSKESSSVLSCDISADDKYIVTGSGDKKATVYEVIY
UniProt Q14683, sequence (Q14683 whole entry, looked up): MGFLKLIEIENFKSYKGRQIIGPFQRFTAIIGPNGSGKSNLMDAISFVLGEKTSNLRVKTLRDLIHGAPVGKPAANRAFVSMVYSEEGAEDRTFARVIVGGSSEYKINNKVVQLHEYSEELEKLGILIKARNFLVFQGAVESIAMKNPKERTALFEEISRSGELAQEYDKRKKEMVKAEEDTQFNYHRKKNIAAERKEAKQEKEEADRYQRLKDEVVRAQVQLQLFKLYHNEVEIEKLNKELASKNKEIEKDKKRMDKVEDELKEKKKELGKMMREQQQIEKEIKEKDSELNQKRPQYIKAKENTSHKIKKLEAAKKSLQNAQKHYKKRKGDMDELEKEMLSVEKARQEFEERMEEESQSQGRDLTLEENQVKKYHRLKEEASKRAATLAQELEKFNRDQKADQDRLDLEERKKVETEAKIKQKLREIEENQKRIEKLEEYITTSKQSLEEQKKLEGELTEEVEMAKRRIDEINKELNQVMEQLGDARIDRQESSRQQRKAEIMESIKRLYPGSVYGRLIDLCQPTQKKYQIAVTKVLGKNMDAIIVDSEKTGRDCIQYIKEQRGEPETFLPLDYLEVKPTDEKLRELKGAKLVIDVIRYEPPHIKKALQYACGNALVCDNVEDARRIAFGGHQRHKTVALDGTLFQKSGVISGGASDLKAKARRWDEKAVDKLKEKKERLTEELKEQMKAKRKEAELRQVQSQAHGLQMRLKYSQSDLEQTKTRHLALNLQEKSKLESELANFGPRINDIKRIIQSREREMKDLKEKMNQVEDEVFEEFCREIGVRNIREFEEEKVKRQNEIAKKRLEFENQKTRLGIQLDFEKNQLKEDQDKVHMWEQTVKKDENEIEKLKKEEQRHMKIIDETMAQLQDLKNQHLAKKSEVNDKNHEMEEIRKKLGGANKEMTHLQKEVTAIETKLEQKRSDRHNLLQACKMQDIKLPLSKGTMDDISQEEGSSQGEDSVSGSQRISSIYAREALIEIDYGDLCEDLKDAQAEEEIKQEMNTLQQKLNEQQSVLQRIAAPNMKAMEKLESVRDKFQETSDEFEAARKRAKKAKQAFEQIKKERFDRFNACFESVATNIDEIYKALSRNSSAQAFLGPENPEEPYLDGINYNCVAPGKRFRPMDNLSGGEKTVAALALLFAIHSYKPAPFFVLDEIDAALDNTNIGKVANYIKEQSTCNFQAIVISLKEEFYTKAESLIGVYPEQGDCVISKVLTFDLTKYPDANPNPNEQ
UniProt Q14966, sequence (Q14966 whole entry, looked up): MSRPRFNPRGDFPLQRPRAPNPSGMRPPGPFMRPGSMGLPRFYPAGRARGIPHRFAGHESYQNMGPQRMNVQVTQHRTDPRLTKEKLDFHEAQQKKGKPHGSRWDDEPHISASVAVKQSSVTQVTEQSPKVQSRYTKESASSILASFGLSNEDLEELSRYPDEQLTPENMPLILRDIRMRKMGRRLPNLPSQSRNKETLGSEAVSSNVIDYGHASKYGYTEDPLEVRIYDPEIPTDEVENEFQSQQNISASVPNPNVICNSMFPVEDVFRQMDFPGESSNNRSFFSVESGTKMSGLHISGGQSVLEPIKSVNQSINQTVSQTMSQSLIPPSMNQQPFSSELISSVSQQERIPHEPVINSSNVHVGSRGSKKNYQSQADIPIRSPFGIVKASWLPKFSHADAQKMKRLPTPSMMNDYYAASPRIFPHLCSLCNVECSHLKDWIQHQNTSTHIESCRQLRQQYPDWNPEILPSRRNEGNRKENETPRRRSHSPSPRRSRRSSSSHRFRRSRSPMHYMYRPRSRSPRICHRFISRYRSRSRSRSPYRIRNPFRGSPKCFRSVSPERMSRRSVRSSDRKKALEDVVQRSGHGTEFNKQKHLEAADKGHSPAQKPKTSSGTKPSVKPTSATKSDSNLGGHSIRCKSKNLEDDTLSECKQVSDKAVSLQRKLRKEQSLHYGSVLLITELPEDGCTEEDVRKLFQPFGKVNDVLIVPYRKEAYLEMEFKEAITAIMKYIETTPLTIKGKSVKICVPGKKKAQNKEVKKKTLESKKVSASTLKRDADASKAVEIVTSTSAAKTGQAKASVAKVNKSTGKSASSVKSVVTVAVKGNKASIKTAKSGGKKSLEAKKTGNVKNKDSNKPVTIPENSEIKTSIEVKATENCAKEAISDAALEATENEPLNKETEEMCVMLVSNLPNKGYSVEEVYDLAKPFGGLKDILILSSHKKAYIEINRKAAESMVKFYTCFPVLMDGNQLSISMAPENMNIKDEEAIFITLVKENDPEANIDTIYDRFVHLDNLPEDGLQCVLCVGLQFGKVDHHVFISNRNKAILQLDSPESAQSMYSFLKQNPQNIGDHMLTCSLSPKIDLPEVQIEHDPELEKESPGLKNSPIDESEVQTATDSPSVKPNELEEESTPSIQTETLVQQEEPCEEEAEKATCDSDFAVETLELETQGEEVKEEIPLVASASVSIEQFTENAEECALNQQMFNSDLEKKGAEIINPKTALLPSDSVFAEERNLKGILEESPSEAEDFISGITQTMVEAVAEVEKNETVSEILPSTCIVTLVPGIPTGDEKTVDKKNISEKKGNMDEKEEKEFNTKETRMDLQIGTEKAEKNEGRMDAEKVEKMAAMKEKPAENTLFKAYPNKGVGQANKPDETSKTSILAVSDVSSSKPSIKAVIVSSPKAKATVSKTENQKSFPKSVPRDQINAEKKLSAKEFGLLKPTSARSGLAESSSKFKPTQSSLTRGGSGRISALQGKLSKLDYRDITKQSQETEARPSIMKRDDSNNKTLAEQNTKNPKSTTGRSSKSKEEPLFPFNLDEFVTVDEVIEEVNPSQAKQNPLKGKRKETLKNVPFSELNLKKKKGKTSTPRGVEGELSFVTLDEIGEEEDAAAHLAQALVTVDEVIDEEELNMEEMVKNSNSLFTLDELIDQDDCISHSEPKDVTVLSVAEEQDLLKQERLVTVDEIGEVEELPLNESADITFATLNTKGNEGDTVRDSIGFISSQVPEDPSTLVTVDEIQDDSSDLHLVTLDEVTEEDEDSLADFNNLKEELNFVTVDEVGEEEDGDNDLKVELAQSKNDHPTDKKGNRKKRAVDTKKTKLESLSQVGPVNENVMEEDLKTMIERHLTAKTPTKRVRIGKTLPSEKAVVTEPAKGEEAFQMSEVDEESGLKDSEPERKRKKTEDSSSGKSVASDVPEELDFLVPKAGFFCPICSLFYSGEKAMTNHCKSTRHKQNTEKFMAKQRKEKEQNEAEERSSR
UniProt P53701, sequence (P53701 whole entry, looked up): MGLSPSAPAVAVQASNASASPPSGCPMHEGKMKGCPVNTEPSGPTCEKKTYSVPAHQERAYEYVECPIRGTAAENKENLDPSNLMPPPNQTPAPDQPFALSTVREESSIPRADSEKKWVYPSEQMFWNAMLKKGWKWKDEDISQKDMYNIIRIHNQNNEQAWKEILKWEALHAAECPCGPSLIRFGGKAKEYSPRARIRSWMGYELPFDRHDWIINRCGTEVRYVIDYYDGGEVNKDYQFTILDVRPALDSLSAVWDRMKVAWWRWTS
UniProt Q15024, sequence (Q15024 whole entry): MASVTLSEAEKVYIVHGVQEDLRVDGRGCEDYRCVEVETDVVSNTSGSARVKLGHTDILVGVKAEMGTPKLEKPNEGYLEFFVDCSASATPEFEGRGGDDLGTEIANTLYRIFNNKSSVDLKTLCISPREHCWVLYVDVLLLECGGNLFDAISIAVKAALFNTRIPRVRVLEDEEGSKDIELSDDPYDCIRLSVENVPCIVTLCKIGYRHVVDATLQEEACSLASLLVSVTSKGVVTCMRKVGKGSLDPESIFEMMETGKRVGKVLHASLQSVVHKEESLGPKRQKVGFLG

Compound in the test: COC(=O)C#Cc1ccccc1 [methyl 3-phenylpropiolate]
Put plainly: log2 ratio of iodoacetamide-alkyne labeling of the cysteine site, DMSO over compound (competition); higher = stronger covalent engagement of the cysteine by the compound, active = 1 or more. As to conditions: 500 µM; treatment time 1 h; system: HEK293T cell lysate. Put shortly:
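Electrophile (500 µM) or vehicle was added to HEK293T lysate (2 mg/mL) for 1 h at ambient temperature before iodoacetamide alkyne labelling (1 h) and click coupling to sCIP-TMT reagents. After pooling, overnight trypsin digestion at 37 °C, streptavidin enrichment and acid elution, peptides were measured by Orbitrap Eclipse LC-MS/MS with FAIMS and quantified in FragPipe. Each cysteine's log2 competition ratio compares mean control-channel with mean compound-channel reporter intensity, control over compound. Data came from duplicate channels across three replicates, excluding cysteines quantified in only one replicate.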
In the case of AKAP12 C1399 (UniProt Q02952), the “log2 ratio of iodoacetamide-alkyne labeling” value (“log2 ratio” for short) is 1.16 (active). For NUP98 C1312 (UniProt P52948) the value was 0.426 (inactive). The same measure for ESPL1 C294 (UniProt Q14674): 0.577 (inactive). For DYNC1H1 C1977 (UniProt Q14204), the “log2 ratio” value was 0.124 (inactive). Turning to MARS C38 (UniProt P56192), the “log2 ratio” value is 0.14 (inactive). For TLE3 C528 (UniProt Q04726) the value was 1.34 (active); for SPCS2 C26 (UniProt Q15005), 1.62 (active); for NCAPD2 C1249 (UniProt Q15021), 0.179 (inactive). The same measure for PAFAH1B3 C55 (UniProt Q15102): 0.0597 (inactive); for CNN3 C173 (UniProt Q15417): 1.01 (active). Turning to RRP12 C799 (UniProt Q5JTH9), the “log2 ratio” value is 0.107 (inactive). For EEA1 C1405 (UniProt Q15075) the value was 0.0817 (inactive).

For the target NUMA1 C961 (UniProt Q14980), the “log2 ratio” value is 1.55 (active).

Take NUMA1 C658 (UniProt Q14980): the “log2 ratio” value was -0.0504 (inactive). Take FOXK1 C254 (UniProt P85037): the “log2 ratio” value is 1.18 (active). The same measure for NDUFA5 C17 (UniProt Q16718): 0.144 (inactive). For CASP8 C360 (UniProt Q14790) the value was 1.2 (active). The same measure for HCCS C66 (UniProt P53701): 0.724 (inactive); for EXOSC9 C9 (UniProt Q06265): 0.307 (inactive). Consider UniProt P55072_C209, for which the “log2 ratio” value is 0.132 (inactive). For AKAP12 C1407 (UniProt Q02952) the value was 1.16 (active); for BMS1 C895 (UniProt Q14692), 0.11 (inactive); for MDC1 C128 (UniProt Q14676), 0.14 (inactive).

For the target AKAP12 C1139 (UniProt Q02952), the “log2 ratio” value is 0.521 (inactive). For MAP7D1 C373 (UniProt Q3KQU3) the value was 0.815 (inactive). As for NUBP1 C22 (UniProt P53384), the “log2 ratio” value was 2.24 (active). For SMC1A C987 (UniProt Q14683) the value was 0.473 (inactive); for EXOSC7 C85 (UniProt Q15024), -0.0747 (inactive); for PDCD11 C151 (UniProt Q14690), 0.508 (inactive).

In the case of UniProt P62306_C66, the “log2 ratio” value is 0.0671 (inactive).

In the case of CLTC C870 (UniProt Q00610), the “log2 ratio” value was 0.621 (inactive). The same measure for PTPN13 C937 (UniProt Q12923): 0.773 (inactive); for TTLL12 C612 (UniProt Q14166): 0.0779 (inactive); for ZNF638 C1930 (UniProt Q14966): -0.212 (inactive). For AARS2 C750 (UniProt Q5JTZ9) the value was 0.846 (inactive). For DYNC1H1 C4216 (UniProt Q14204) the value was 0.162 (inactive).
